Shown are actives, neighbours in structure and some others; about 10% of the full set was active somewhere.
FLuc inh-1: Firefly luciferase inhibition profiling of diverse chemical library using quantitative high-throughput screening | Luciferin 4-monooxygenase (Photinus pyralis), P08659 | purified P. pyralis luciferase, luminescence, biochemical | Potency, µM (top dose mostly 115 µM), hits mostly inhibitors | 2.5% of 76,000 active; note: % is set by controls: 0 for no effect and ±100 for the full control effect; nearly all actives have a fitted effect of over 65% in size
Target sequence (P08659 whole entry, looked up): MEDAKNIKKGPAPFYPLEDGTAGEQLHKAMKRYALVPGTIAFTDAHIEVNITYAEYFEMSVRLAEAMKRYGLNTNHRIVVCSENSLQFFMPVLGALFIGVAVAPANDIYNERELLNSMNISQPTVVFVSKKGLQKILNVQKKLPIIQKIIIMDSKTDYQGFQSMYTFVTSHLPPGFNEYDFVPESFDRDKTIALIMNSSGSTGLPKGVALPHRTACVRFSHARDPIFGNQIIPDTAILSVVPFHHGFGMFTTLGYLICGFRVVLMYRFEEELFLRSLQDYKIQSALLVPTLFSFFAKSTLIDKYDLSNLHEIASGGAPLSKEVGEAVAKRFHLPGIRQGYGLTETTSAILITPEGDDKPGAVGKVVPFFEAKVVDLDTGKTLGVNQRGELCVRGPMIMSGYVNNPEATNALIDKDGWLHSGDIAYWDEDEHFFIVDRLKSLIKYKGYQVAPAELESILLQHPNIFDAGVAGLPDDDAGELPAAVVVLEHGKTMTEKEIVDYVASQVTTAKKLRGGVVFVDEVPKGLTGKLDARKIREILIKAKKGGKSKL
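Cell-free enzyme assay, 10nM P. pyralis luciferase, luciferin and ATP each at 10uM. Inhibition profiled over a 6-point titration, read as luminescence.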
HEK cytotox: Cytotoxic Profiling in HEK 293 Cell Line of Diverse Libraries Using Quantitative High-Throughput Screening; AID 1345083, 2018; 6.6% of 94,000 active; Potency, µM (highest dose often 115 µM), inactives show at the highest dose activity change, negative = cytotoxicity, hits mostly inhibitors; HEK 293 viability, ATP luminescence (CellTiter-Glo), 48-72 h; note: % is set by controls: 0 for no effect and ±100 for the full control effect; nearly all actives have a fitted effect of over 60% in size
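qHTS cytotoxicity; HEK 293, 250 cells/well; compound pinned; 48 or 72 hr, 37 degree Celsius, 5% CO2, 95% humidity; CellTiter-Glo, 10 min RT; luminescence (ATP).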
3T3 cytotox: Cytotoxic Profiling in NIH 3T3 Cell Line of Diverse Libraries Using Quantitative High-Throughput Screening; Potency, µM (highest dose often 96.7 µM), inactives show at the top dose activity change, negative = cytotoxicity, hits mostly inhibitors; NIH 3T3 viability, CellTiter-Glo ATP luminescence, 48-72 h; AID 1345082, 2018; 4.3% of 94,000 active; note: % is set by controls: 0 for no effect and ±100 for the full control effect; nearly all actives have a fitted effect of over 55% in size
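Cells were seeded at 400 per well, treated with pin-transferred compound, and kept 48 or 72 hr at 37 °C before CellTiter-Glo addition and luminescence imaging of cellular ATP.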
GPT2 inhibitor: Primary qHTS assay for inhibitors of Glutamate pyruvate transaminase 2 (GPT2) | Alanine aminotransferase 2 (Homo sapiens), Q8TD30 | Recombinant GPT2, coupled pyruvate oxidase/HRP Amplex Red fluorescence | Potency, µM (doses to about 57.7 µM), for the others: at the highest dose activity change, negative = inhibition, actives largely listed as inhibitors | 0.25% of 100,000 active | AID 1671188, 2021; note: % is set by controls: 0 for no effect and ±100 for the full control effect; nearly all actives have a fitted effect of over 60% in size
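Recombinant GPT2 (10ng/uL) with 250uM a-KG and 2mM L-alanine, 30 min at room temperature, in HEPES pH 7.5 buffer. Pyruvate detected by pyruvate oxidase/HRP/Amplex Red fluorescence after 30 min in the dark; AOA (50uM) as positive control.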
NPR1 antag: Natriuretic polypeptide receptor (hNpr1) antagonism - Primary qHTS; Atrial natriuretic peptide receptor 1 (Homo sapiens), P16066; HEK293 hNpr1 GloSensor cGMP, ANP-stimulated luminescence; Potency, µM (series often up to 46.3 µM), without a hit: top-dose activity change, negative = inhibition, actives largely listed as inhibitors; 1.6% of 76,000 active; AID 1347048, 2019; calls by dose curve; note: % is set by controls: 0 for no effect and ±100 for the full control effect; nearly all actives have a fitted effect of over 60% in size
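Compound pre-incubated 30 min at room temperature on GloSensor-loaded HEK293 cells stably carrying hNpr1 and the pGS-40F cGMP biosensor. Stimulation uses hNppA at 0.1 nM final; luminescence is taken at baseline and 20 min post-agonist.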
FLuc SDR -ATP: Firefly luciferase (FLuc-C-HiBiT) SDR gain of signal screen - without ATP | shares compounds with FLuc inh-1 | Purified FLuc-C-HiBiT, Nano-Glo HiBiT luminescence, no ATP | Potency, µM (top dose mostly 32.7 µM), for the others: top-dose activation (signal gain), hits mostly activators | 7.8% of 1,300 active | AID 1963318, 2024; note: nearly all actives have a fitted effect of over 55% in size
FLuc SDR ATP: Firefly luciferase (FLuc-C-HiBiT) SDR gain of signal screen - plus ATP. shares compounds with FLuc inh-1. purified FLuc-C-HiBiT + ATP, HiBiT complementation luminescence. Potency, µM (highest dose often 32.7 µM), without a hit: at the highest dose activation (gain of signal), actives largely listed as activators. 8.7% of 1,300 active. AID 1963319, 2024;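 note: signal reports ligand binding via conformational change of the enzyme rather than luciferase catalysis; % of control where 0% means no effect; nearly all actives have a fitted effect of over 55% in size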
FLuc inh-2: Firefly luciferase (FLuc-C-HiBiT) enzymatic inhibition screen - Functional assay; shares compounds with FLuc inh-1; purified FLuc-C-HiBiT enzyme, luciferin luminescence; Potency, µM (titrated, usually from 32.7 µM), inactives show at the highest dose activity change, negative = inhibition, most hits filed as inhibitors; 42% of 1,300 active; note: % is set by controls: 0 for no effect and ±100 for the full control effect; nearly all actives have a fitted effect of over 70% in size
Numbers without * were called inactive; i = inactive; ? = inconclusive; . = no result shown; [ ] = remark or other dose. Unless noted, calls come from the whole dose curve; as a rule, active = well fitted curve in the direction sought with a large enough effect; inconclusive = small, poorly fitted or top-dose-only effect, or another doubt; inactive = no such curve, though single readings can be large; an effect the other way counts as inactive or inconclusive. Potency is the fitted concentration of half-maximal effect.

SMILES	FLuc inh-1	HEK cytotox	3T3 cytotox	GPT2 inhibitor	NPR1 antag	FLuc SDR -ATP	FLuc SDR ATP	FLuc inh-2
COC1CCOC2(CCN(C(=O)CCCc3ccccc3)CC2)C1 (configuration not stated)	6.3µM*	-19%	-5%	i	-10%	18%	?	?
CN(C)c1ccc(C(=O)NCC2CCN(c3cc(-c4ccccc4)[nH]n3)CC2)cc1	?	?	?	-25%	-10%	.	.	.
NC(=O)C1CCN(c2ncnc3c2cnn3-c2cccc(Cl)c2)CC1	.	.	.	.	.	17%	12%	-18%
OC1CCCN(c2ccc(-c3nc(-c4cccc(C(F)(F)F)c4)no3)cn2)C1 (configuration not stated)	1.6µM*	?	?	?	10µM*	15%	13%	?
COc1cccc(CNC(=O)N2CCC(c3cc(-c4cccc(OC)c4)n[nH]3)CC2)c1	i	?	?	i	?	.	.	.
O=C(O)CCSc1nnc(-c2ccc(Cl)cc2Cl)o1	.	.	.	.	.	?	0.7µM*	0.5µM*
O=C(N1CC(Oc2ccc(-c3noc(-c4ccccc4)n3)cc2)C1)C1(c2ccccc2)CC1	i	-15%	i	i	2%	.	.	.
CCCC1CN(C(=O)OC(C)(C)C)CCN1 (configuration not stated)	.	i	i	-19%[88.5 µM]	.	.	.	.
O=C(O)c1ccc(-c2nnc3ccc(NC(=O)C4CCC4)cn23)cc1	10µM*	19%	-21%	i	2%	?	?	?
COC(=O)N1CCC[C@@H]1C(=O)N1CCC(N2CCOC2=O)CC1	.	i	-10%[138 µM]	i	.	.	.	.
Cc1ccccc1C(=O)N1CCC(C(=O)N2CCCC(c3nc4ccncc4[nH]3)C2)CC1 (configuration not stated)	.	i	i	i	.	.	.	.
COc1ccc(NC(=O)N2CCc3c(C(=O)NCCCN4CCCC4=O)cccc32)cc1	0.5µM*	?	-29%	0%	11µM*	?	0.35µM*	0.25µM*
Cc1nn(-c2ccc(C(F)(F)F)cc2)c(C)c1[C@@H]1C=C[C@@H](NC(=O)c2ccc(N(C)C)cc2)C1	?	?	?	-14%	-14%	.	.	.
COc1cccc(C(=O)Nc2ccc3nc(SCC(=O)N4CCOCC4)sc3c2)c1	.	.	.	.	.	?	21%	9.9µM*
c1ccc(-n2ncc3c(N4CCCCC4)ncnc32)cc1	.	.	.	.	.	3.5µM*	?	0.88µM*
